About 83,000 compounds went through this panel and 20% of them were active in at least one assay; those are over-represented in the sample as a whole.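 The test compound was applied at a single concentration to cells in 96-well plates for 48 hours, and percent growth was recorded.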 Activity calls are given as the source filed them.

In the assay the test system is SN12C renal. Nature of the assay: NCI-60 one-dose screen, 48 h (100 = growth as untreated, 0 = no growth, -100 = all killed). Conditions: 10 µM unless noted. The procedure:
Growth inhibition of the SN12C human tumor cell line is measured as a screen for anti-cancer activity. Cells are grown in 96 well plates and exposed to the test compound for 48 hours. Compounds are tested at a single concentration, which is 10^-5 M for most compounds. The reported endpoint is percent growth (GI% or GIPRCNT), where numbers from 0 - 100% represent growth inhibition, and numbers from -100% - 0 represent cell death. For example, a value of 40 represents 60% growth inhibition. A value of 0 means no net growth occurred over the course of the experiment. A value of -40 indicates 40% of cells at the beginning of the experiment died by the end of the experiment. A value of -100 means all cells are dead at the end of the experiment.
NCI-60 Human Tumor Cell Lines Screen was performed using the standard one-dose NCI protocol, which is described in more detail at https://dtp.cancer.gov/discovery_development/nci-60/default.htm.
Compounds with GIPRCNT values below 10 were considered active. Activity score was based on GIPRCNT using the following formula: […]
Score is 0 for GIPRCNT values of 100 or above, 50 for GIPRCNT values of 0, and 100 for GIPRCNT values of -100.
As for `c1cn2c(ccc3nc(-c4cn[nH]c4)c4c(c32)CCCC4)n1`, the growth was 59.2% (inactive).

Turning to `c1cc(-c2nc3ccc4[nH]ncc4c3c3c2CCCC3)[nH]n1`, the growth is 75% (inactive).

On to `Cn1cc(CNc2nc3ccc(OC/C(=C/F)CN)cc3o2)ccc1=O`, for which the growth was 99.8% (inactive).

Take `NS(=O)(=O)c1ccc(Nc2nc(SCc3ccccc3)nc3ccccc23)cc1`: the growth was 65.1% (inactive).

Consider `COc1ccc(NC(=O)CSc2nnc(-c3ccc4nc(-c5ccc(OC)c(OC)c5)[nH]c4c3)o2)cc1OC`, for which the growth was 100% (inactive).

As to `O=C(CN1CCN(c2cc(=O)n(-c3ccccc3)c3ccccc23)CC1)Nc1cccc(C(F)(F)F)c1`, the growth is 75.9% (inactive).

With `COCCNc1ccc2ncc(C#Cc3cncc(C(=O)Nc4ccc(CN5CCN(C)CC5)c(C(F)(F)F)c4)c3)n2n1`, the growth was -6.14% (active).

As for `COc1c(N2CC3CCCNC3C2)c(F)cc2c(=O)c(C(=O)N/N=C/c3ccccc3)cn(C3CC3)c12` (stereo not given), the growth was 91.5% (inactive).

As to `CC(=O)c1ccc(Nc2nc(SCC(C)C)nc(-c3ccccc3)c2C#N)cc1`, the growth was 95.9% (inactive).

`Cn1ccnc1C(=O)/C=C/c1ccc(CNC(=O)c2c(F)c(F)c(F)c(F)c2F)cc1`: the growth is 44.5% (inactive).

As to `CN1CCN(c2ccc(/C=N/Nc3nc4ccccc4c(=O)n3-c3ccccc3)cc2)CC1`, the growth is 103% (inactive).

On to `Cc1ccc(S(=O)(=O)N(CC[C@@H]2C[C@H]2c2cc3ccccc3o2)S(=O)(=O)c2ccc(C)cc2)cc1`, for which the growth is 94.6% (inactive).

Turning to `Cc1occc1-c1nc2s/c(=C/c3ccc(-c4cc(C(F)(F)F)ccc4Cl)o3)c(=O)n2n1`, the growth is 98.4% (inactive).

With `N/C(=N\C(N)=N\c1nc2ccccc2s1)c1cccc(F)c1`, the growth is 76.9% [5 µM] (inactive).

With `O=S(=O)(NC1c2ccccc2C[C@H]1O)c1ccc(Cl)cc1Cl` (stereo not given in full), the growth was 96.8% (inactive).

Take `O=C(O)c1ccc(-n2cc(CNc3cccc(Cl)c3)c(-c3ccc(F)cc3)n2)cc1`: the growth was 98.5% (inactive).

In the case of `COc1cc(-c2nc3sccn3c2-c2ccnc(S(C)(=O)=O)n2)ccc1F`, the growth was 88.7% (inactive).

Turning to `Cc1ccc(S(=O)(=O)NCCNc2nc(Nc3ccc(N4CCN(C)CC4)cc3)nc3ccsc23)cc1`, the growth was 97.4% (inactive).

Regarding `Cc1ccc(NC(=S)NNC(=S)Nc2ccc(C)cc2)cc1`, the growth was 98.1% (inactive).

With `NC(N)=Nc1ccc(Oc2cccc(NC(N)=Nc3ccc(Cl)c(C(F)(F)F)c3)c2)cn1`, the growth was 25.2% (inactive).

For the compound `Cc1cc(-c2ccc(Cl)cc2)n(Cc2nnc(SCC(=O)Nc3ccc(S(N)(=O)=O)cc3)n2-c2ccc([N+](=O)[O-])cc2)n1`, the growth was 82% (inactive).

As for `COc1ccc(/C(N)=N/C(N)=N/c2nc3ccccc3s2)cc1`, the growth is 79% (inactive).

Turning to `O=C(CN1CCN(c2cc(=O)[nH]c3ccc(F)cc23)CC1)Nc1ccc(Cl)cc1`, the growth is 60.8% (inactive).

For the compound `CCC(CC)N1C(=O)/C(=c2\sc3n(c2=O)NC2C(N=3)N(CC)C(=O)N2CC)c2ccccc21` (stereo not given), the growth was 56% (inactive).

For the compound `COc1cc(/C=C2\C(=O)Nc3ccccc32)ccc1OCc1ccc(F)cc1`, the growth is 100% (inactive).

On to `O=S(=O)(NCCNc1nccc(-n2cnc3ccccc32)n1)c1ccc(C(F)(F)F)cc1`, for which the growth was 72.5% (inactive).

As to `Nc1ccccc1NC(=O)c1ccc(NC(=O)C/C=C/c2cccnc2)cc1`, the growth was 29.1% (inactive).

As for `COc1ccc(-c2nc3cccc(O)c3c(=O)n2Cc2ccccc2)cc1COc1ccc(NC(C)=O)cc1`, the growth is 62.3% [3 µM] (inactive).

Regarding `Nc1ccccc1NC(=O)c1ccc(NC(=O)C/C=C/c2cccnc2)cn1`, the growth was 25.2% (inactive).

`Nc1nc(-c2cccc([N+](=O)[O-])c2)c(N=Nc2ccc([N+](=O)[O-])cc2Cl)s1`: the growth is 5.24% (active).

Turning to `CCCn1cnc2c(c1=N)C(c1ccc(Cl)cc1)c1sc3c(C)cccc3c1O2` (stereo not given), the growth is 17.9% (inactive).

For the compound `COc1cc(OC)c(S(N)(=O)=O)cc1C(C)=O`, the growth is 97.2% (inactive).

For `O=C(CSc1nnc(-c2ccc(Cl)cc2)n1-c1ccccc1)Nc1cccc(Cl)c1`, the growth is 25.4% (inactive).

`C#Cc1nc(C(C)=O)cs1`: the growth is 102% (inactive).

Take `O=C(Nc1nc2ccc([N+](=O)[O-])cc2s1)Nc1ccccc1Br`: the growth is 23.4% (inactive).

Consider `O=C1Nc2ccccc2/C1=C/c1ccc(COCC2CO2)n1-c1ccc(O)cc1` (stereo not given), for which the growth was 105% (inactive).

As to `Cc1ccc(-c2nnc(SCc3ccc(O)c4ncccc34)o2)cc1`, the growth is 34.5% (inactive).

For the compound `NC(N)=Nc1ccc(Nc2cccc(Oc3ccc(Cl)c(C(F)(F)F)c3)c2)cn1`, the growth is -71.8% (active).

On to `CCCSc1nc(Nc2ccc(/C(C)=N\NC(N)=S)cc2)c(C#N)c(-c2ccccc2)n1`, for which the growth was 77.9% (inactive).

In the case of `CC(=O)c1cc(C(=O)c2ccc(Br)cc2)n2cc(C)cc(C)c12`, the growth was 90.8% (inactive).
